Source: PubChem BioAssay
Results filed as inconclusive are left out. Unmarked numbers belong to inactive results.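 Rule for the calls: active = cell viability at or below a set limit in both duplicate runs, the limit being the all-compound median minus 4 SD (cut at about 23% in these data, passing the limit was not always enough); inconclusive = no clear call, values can overlap the other calls; inactive = the rest.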

Experiment: viability of HCT116 without oncogenic beta-catenin – human colon tumor cells, pilot screen (AID 823);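 note: 0% = wells killed by 20 µM Hyamine and 100% = untreated DMSO cell wells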
Conditions: HCT116 beta-catenin knockout viability, CellTiter-Glo, 60 h; at 10 µM; hits give low values

Q: With `CCc1nnc(NC(=O)CSc2nnc(Cc3cccn3C)n2C)s1` as the compound, how does the viability read?
A: 100%

Q: Which viability does the source give for `CCNc1cc2oc(=O)c(CN3CCOCC3)c(C)c2cc1C` here?
A: 91%

Q: With `COc1ccc(N=C(N(C)C)P(=O)(N(C)C)N(C)C)cc1` as the compound, how does the viability read?
A: 103%

Q: For `COC(=O)c1ccc2c(c1)N(C)CCS2`, which viability is on record?
A: 101%

Q: Which viability does the source give for `O=C(CSc1nnc(COc2ccccc2)o1)Nc1nccs1` here?
A: 95.6%

Q: For `COC(=O)c1ccccc1NC(=O)Nc1nnc(N2CCCCC2C)s1` (configuration not stated), which viability is on record?
A: 64.3%

Q: With `Cc1csc(NC(=O)CSc2nnc(Cn3c(=O)sc4ccccc43)n2-c2ccccc2)n1` as the compound, how does the viability read?
A: 96%

Q: Which viability does the source give for `CC(C)(C)OC(=O)N1CCC(C(N)=O)CC1` here?
A: 103%

Q: For `C=CCSc1nnc2c(n1)OC(c1cccnc1)Nc1ccccc1-2` (configuration not stated), which viability is on record?
A: 95.5%

Q: Which viability does the source give for `CN(C)/C=N/c1c(C#N)cnn1-c1ccccc1` here?
A: 103%

Q: For `COc1ccccc1CCNC(=O)c1cnn2c(C(F)F)cc(C)nc12`, which viability is on record?
A: 103%

Q: With `COc1ccc(N2C(=O)CCC(C(=O)N3CCC(C(N)=O)CC3)C2c2ccc(F)cc2)cc1` (configuration not stated) as the compound, how does the viability read?
A: 99.6%

Q: With `O=C(c1cc(C2CC2)on1)N1CCOCC1` as the compound, how does the viability read?
A: 96%

Q: Which viability does the source give for `Clc1ccc(-c2nnn(Cc3nc4ccccc4s3)n2)cc1` here?
A: 92.6%

Q: Which viability does the source give for `CC(C)C(=O)Nc1ccc2c(c1)C(=O)N(CCC(=O)O)C2=O` here?
A: 106%

Q: For `COc1ccc(N(CC(=O)NCc2ccccc2OC)S(=O)(=O)c2c(C)nn(C)c2C)cc1`, which viability is on record?
A: 99.6%

Q: For `O=C(c1cncc(Br)c1)N1CCN(c2ccc(N3CCOCC3)nn2)CC1`, which viability is on record?
A: 98.1%
